Legend:
Experiment in all cases: log2 ratio of Biotin-Ahx-Ub-VS probe labelling (fragment/DMSO); higher = less target engagement (more negative = stronger competition), active = hit call of the paper (q ≤ 0.05, log2 ratio ≤ -1)
Conditions in all cases: compound concentration: 200 uM; treatment time: 3 h
USP34 = USP34 (UniProt Q70CQ2)
In short: (§1)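 HEK293T lysate (495 µg per sample, in Tris/CHAPS/IGEPAL buffer with protease inhibitors) was exposed in triplicate for 3 h to fragment at 200 µM or to vehicle, then to Biotin-Ahx-Ub-VS at 0.5 µM final for 1 h. Labelled DUBs were enriched on NeutrAvidin, digested with LysC and trypsin, and analysed by diaPASEF LC-MS/MS. Spectronaut label-free quantities were normalised to the global median, and values are average log2 ratios of fragment over vehicle from an unpaired t-test. Only proteins with ≥2 unique peptides were used.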

USP36 = biological target: T1, USP36 (UniProt Q9P275)
T1 sequence (whole entry): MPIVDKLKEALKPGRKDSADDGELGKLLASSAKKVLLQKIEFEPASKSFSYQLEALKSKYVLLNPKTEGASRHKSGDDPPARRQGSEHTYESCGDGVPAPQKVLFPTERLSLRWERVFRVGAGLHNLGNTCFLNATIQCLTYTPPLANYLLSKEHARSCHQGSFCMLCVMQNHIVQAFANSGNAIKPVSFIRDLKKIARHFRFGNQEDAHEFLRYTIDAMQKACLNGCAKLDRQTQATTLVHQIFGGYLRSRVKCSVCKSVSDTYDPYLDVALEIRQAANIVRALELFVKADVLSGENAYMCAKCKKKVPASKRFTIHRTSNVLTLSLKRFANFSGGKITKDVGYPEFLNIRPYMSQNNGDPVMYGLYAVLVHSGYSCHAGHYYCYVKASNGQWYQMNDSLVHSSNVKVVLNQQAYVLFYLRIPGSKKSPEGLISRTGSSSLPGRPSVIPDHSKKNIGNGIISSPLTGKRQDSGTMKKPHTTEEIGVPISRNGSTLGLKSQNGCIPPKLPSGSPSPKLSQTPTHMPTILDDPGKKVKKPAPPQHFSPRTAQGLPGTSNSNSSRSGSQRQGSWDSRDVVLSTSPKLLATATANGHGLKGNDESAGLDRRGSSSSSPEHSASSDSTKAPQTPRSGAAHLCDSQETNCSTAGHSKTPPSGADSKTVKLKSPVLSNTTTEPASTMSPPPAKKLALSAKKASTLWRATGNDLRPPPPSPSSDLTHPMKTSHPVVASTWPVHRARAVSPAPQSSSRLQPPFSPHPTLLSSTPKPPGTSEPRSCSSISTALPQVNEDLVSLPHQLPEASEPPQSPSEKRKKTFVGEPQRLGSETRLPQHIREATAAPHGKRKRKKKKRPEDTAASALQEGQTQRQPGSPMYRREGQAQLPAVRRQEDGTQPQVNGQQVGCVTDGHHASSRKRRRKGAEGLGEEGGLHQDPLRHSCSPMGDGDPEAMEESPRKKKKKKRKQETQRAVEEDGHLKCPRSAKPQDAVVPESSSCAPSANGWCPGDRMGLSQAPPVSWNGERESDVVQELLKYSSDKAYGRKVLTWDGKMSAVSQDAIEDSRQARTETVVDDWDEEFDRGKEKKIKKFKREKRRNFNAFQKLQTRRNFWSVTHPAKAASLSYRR
In short: as §1

USP38 = biological target: T2, USP38 (UniProt Q8NB14)
T2 sequence (whole entry): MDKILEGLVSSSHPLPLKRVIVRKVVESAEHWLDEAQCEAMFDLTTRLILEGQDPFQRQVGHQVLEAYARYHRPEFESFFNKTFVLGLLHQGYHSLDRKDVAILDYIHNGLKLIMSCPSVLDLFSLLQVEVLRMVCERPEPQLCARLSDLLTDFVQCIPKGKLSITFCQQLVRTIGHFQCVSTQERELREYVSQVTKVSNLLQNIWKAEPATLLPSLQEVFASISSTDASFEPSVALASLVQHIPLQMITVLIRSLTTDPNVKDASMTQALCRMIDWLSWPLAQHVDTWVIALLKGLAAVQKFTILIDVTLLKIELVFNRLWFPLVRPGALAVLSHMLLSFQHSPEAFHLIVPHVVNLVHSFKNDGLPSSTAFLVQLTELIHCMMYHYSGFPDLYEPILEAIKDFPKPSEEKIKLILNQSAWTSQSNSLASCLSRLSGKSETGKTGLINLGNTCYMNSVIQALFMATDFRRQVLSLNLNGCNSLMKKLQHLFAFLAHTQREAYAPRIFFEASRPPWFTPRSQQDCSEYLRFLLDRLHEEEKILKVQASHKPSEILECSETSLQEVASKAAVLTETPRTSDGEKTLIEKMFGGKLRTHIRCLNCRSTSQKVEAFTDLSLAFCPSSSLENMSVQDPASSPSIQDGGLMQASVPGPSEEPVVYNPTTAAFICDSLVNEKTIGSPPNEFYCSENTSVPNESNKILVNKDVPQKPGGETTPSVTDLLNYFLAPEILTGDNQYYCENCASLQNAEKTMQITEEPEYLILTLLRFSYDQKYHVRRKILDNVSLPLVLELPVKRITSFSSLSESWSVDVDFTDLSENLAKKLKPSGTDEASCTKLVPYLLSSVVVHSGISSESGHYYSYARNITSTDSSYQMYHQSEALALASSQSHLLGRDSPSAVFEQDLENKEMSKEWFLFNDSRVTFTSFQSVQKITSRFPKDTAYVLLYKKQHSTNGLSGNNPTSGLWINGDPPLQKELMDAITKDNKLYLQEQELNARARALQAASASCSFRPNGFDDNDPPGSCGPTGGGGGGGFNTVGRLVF
In short: as §1

USP39 = biological target: T3, USP39 (UniProt Q53GS9)
T3 sequence (whole entry): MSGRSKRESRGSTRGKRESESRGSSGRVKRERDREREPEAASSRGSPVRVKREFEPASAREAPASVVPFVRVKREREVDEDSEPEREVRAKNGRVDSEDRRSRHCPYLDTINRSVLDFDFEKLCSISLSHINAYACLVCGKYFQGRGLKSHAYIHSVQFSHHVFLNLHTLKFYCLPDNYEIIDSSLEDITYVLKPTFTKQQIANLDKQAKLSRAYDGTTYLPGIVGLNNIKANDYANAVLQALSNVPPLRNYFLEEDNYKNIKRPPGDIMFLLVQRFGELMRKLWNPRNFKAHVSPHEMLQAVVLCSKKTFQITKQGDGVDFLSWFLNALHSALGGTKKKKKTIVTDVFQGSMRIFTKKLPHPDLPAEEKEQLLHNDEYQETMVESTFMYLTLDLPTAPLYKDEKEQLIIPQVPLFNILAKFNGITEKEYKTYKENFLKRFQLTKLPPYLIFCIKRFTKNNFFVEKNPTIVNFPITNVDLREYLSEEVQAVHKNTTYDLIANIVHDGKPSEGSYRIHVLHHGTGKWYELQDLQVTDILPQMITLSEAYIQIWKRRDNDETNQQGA
In short: as §1

USP4 = biological target: T4, USP4 (UniProt Q13107)
T4 sequence (whole entry): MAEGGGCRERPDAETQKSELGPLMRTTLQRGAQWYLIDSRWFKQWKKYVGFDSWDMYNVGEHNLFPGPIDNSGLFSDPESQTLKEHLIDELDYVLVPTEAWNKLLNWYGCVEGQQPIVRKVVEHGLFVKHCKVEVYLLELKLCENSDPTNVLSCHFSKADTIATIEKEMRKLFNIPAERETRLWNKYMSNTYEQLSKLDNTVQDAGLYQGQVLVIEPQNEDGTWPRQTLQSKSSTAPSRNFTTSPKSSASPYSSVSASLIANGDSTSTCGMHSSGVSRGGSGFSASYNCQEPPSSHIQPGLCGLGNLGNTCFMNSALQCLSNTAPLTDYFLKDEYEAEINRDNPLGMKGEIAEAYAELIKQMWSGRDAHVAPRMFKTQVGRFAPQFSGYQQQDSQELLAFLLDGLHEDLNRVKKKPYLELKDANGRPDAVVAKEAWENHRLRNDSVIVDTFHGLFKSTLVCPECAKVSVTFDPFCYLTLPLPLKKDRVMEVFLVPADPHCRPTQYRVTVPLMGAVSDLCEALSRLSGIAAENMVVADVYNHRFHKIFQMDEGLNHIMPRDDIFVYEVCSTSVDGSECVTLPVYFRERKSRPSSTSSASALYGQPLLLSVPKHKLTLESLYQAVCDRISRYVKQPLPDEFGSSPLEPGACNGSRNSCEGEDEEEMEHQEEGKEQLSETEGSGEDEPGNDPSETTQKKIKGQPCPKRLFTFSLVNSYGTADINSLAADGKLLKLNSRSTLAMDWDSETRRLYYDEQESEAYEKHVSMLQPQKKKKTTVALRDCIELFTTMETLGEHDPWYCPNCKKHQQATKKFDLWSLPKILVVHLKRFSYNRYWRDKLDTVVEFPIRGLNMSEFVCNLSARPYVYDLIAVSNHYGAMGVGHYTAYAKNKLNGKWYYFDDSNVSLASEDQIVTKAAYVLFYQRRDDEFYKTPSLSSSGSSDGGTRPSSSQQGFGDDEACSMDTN
In short: as §1

Measured: log2 ratio of Biotin-Ahx-Ub-VS probe labelling

Sequence of USP34 (Q70CQ2 whole entry, the tested form may be a part): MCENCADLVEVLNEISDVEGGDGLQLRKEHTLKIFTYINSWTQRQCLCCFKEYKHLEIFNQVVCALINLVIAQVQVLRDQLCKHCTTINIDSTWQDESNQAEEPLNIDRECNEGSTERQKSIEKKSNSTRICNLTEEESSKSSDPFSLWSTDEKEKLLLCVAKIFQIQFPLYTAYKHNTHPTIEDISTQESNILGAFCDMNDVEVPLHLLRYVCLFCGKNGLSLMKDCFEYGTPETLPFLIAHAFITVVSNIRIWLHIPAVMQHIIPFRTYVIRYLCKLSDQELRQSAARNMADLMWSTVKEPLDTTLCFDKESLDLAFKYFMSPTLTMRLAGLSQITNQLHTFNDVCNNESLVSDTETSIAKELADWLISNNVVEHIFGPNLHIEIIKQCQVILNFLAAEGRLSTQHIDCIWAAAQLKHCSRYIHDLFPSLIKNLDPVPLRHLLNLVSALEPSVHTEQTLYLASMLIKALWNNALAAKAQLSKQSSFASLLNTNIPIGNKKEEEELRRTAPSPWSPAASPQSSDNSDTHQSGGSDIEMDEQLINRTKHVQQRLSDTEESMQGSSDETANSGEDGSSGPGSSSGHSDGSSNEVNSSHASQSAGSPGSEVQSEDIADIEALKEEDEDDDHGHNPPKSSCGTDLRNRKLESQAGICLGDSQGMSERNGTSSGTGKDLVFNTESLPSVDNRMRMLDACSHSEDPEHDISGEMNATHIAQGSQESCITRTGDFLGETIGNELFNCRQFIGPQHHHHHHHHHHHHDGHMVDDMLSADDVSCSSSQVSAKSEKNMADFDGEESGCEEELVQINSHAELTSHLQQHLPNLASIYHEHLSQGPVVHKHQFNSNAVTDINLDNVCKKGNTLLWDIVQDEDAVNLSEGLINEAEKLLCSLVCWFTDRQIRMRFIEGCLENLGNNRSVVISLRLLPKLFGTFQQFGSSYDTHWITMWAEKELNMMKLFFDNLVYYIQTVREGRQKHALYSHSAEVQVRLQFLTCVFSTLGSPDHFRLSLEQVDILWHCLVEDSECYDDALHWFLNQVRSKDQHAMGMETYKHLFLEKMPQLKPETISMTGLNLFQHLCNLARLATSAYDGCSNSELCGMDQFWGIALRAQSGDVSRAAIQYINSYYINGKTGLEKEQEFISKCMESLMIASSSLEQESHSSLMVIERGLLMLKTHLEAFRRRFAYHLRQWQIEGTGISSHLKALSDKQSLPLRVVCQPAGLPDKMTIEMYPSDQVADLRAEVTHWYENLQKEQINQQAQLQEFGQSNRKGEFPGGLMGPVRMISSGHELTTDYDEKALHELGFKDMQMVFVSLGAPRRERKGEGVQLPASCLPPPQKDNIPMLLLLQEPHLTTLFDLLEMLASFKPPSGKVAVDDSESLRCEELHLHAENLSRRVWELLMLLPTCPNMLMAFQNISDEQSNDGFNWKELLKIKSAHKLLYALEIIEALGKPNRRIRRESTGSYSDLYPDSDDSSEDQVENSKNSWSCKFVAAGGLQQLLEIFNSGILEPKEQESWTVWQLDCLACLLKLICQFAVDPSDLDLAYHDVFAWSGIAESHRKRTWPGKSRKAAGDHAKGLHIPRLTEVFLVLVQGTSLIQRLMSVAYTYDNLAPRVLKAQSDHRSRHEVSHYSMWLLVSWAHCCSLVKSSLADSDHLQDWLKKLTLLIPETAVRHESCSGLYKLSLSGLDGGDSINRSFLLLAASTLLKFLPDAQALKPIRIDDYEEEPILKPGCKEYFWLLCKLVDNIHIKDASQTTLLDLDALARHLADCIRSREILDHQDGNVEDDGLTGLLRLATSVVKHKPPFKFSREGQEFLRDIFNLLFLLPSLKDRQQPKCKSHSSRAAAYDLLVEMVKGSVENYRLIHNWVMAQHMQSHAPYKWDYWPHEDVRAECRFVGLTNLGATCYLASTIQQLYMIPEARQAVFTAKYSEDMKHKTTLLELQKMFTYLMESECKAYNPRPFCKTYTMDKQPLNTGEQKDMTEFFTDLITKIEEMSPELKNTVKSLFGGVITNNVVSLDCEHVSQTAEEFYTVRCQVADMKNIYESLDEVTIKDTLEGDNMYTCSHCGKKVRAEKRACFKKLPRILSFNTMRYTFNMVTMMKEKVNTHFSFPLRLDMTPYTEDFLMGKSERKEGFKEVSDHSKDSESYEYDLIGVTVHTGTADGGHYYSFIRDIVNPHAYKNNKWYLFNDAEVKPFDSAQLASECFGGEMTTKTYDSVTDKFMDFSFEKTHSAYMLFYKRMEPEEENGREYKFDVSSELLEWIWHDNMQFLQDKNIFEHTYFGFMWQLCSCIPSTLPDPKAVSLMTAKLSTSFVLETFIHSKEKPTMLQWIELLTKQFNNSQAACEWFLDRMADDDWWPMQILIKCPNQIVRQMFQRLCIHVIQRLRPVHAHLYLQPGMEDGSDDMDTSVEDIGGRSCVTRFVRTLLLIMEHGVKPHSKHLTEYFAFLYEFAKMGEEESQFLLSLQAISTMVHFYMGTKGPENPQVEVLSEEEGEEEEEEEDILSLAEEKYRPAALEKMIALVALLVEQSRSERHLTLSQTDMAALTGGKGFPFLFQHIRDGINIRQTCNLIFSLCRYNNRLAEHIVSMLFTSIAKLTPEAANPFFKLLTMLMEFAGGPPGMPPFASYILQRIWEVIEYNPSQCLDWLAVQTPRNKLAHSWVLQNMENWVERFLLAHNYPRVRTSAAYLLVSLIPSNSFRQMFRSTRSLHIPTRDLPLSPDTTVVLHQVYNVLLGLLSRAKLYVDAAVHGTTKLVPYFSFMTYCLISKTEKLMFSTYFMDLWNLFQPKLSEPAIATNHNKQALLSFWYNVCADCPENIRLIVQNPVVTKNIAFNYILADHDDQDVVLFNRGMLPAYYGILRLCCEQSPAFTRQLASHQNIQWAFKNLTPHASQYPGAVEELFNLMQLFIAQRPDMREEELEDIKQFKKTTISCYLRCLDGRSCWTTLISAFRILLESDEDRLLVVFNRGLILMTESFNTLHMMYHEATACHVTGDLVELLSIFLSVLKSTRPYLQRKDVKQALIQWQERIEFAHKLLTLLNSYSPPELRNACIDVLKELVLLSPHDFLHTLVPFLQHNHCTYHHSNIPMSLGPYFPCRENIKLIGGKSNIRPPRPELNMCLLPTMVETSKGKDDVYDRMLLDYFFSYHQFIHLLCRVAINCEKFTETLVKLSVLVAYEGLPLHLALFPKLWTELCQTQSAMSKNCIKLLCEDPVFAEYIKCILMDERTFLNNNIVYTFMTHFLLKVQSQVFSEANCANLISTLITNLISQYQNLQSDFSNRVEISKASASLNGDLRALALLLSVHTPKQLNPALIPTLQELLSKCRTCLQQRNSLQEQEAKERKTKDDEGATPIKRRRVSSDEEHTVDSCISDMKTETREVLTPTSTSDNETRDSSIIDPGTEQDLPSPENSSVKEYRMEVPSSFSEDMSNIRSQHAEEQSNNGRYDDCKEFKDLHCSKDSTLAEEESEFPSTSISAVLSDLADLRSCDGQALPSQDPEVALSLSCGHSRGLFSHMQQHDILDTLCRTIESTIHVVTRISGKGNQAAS

O=C(CCl)Nc1nc(-c2cccs2)cs1
inactive: USP34 -0.754 | USP36 -0.271 | USP38 -0.092 | USP39 0.197 | USP4 -0.0279
